Of roughly 8,800 targets only a part is listed; those with a hit were picked by preference. About 0.5% of all pairs of compound and target were hits.
Experiments:
Experiment in all cases: log2 fold change, soluble protein after heating vs DMSO (PISA); higher = thermal stabilisation; K562 lysate, 10 uM; active = over 0.2 and 3.5 SD of the protein, either way, in both replicates (recomputed)
[1] = compound: C#Cc1cccc(Nc2ncnc3cc(OCCOC)c(OCCOC)cc23)c1 [erlotinib]
Summary of the method: (§1)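 Values give the log-two fold change in thermal stability against solvent controls, from duplicates. Crude K562 extract at 1 mg/mL protein, made by dounce homogenisation in PBS pH 7.4 with 1 mM MgCl2, was treated with 10 μM compound for 30 min. After 3 min heating across 48°C-58°C, aliquots were pooled, adjusted to 0.5% NP-40 at 4°C and centrifuged at 21,000xg for 90 min. The supernatant was measured by TMTpro 16plex LC-MS/MS with channel sums equalised.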

[2] = compound: C/C(=N\NC(=O)C1=CC(=CC=C1)S(=O)(=O)N2CCOCC2)/C3=C(C=CC(=C3)Cl)O
Summary of the method: as §1

[3] = compound: C1=CC(=CC=C1C2=NC3=C(N2)C=C(C=C3)C(=O)N)OC4=CC=C(C=C4)Cl
Summary of the method: as §1

[4] = compound: C1=CC2=C(C=CC(=C2)/C=C\3/C(=O)NC(=NCC4=CC=CS4)S3)N=C1
Summary of the method: as §1

[5] = compound: C1=CC2=NC=CN=C2C=C1/C=C/3\C(=O)NC(=O)S3
Summary of the method: as §1

[6] = compound: C1=CC=C(C=C1)C2=NC(=C(N2)C3=CC=NC=C3)C4=CC(=C(C=C4)Cl)O
Summary of the method: as §1

[7] = compound: C1=CC=C2C(=C1)C3=NNC4=CC=CC(=C43)C2=O
Summary of the method: as §1

[8] = compound: C1COCCN1CCN2C3=CC=CC=C3N=C2NC(=O)C4=CC(=CC=C4)[N+](=O)[O-] [IRAK-1-4 Inhibitor I]
Summary of the method: as §1

[9] = compound: C1CCN(C1)C(=O)NC2=CC=CC(=C2)NC3=NC=C(C(=N3)NCCC4=CN=CN4)Br
Summary of the method: as §1

[10] = compound: C1CN(CCC1(CC2=CC=C(C=C2)Cl)N)C3=NC=NC4=C3C=CN4
Summary of the method: as §1

Measured: log2 fold change

DENND1B (UniProt Q6P3S1)
inactive: [1] -0.08 | [2] 0.153 | [3] -0.13 | [4] 0.04 | [5] 0.19 | [6] 0.019 | [7] 0.007 | [8] 0.014

CNOT4 isoform 9 (UniProt O95628)
inactive: [1] 0 | [2] 0.005 | [3] 0.015 | [4] -0.04 | [5] 0 | [6] -0.105 | [7] 0.015 | [9] 0.003 | [10] -0.013 | [8] 0.054

DNAH5 (UniProt Q8TE73)
inactive: [1] -0.006 | [2] -0.008 | [3] 0 | [4] -0.024 | [5] 0.015 | [6] 0.004 | [7] -0.056 | [8] -0.015

COX7B (UniProt P24311)
UniProt P24311, sequence (P24311 whole entry, looked up): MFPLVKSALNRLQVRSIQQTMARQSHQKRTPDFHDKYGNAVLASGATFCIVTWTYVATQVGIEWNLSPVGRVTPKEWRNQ
inactive: [1] -0.024 | [2] 0.026 | [3] 0.009 | [4] -0.011 | [6] -0.003 | [7] 0.022 | [9] -0.085 | [10] 0.022 | [8] 0.025

COG6 (UniProt Q9Y2V7)
inactive: [1] -0.059 | [2] 0.153 | [3] -0.074 | [4] -0.07 | [5] -0.008 | [6] 0.015 | [7] 0.024 | [9] 0.008 | [10] 0.077 | [8] 0.006

CTNND1 isoform 3 (UniProt O60716)
inactive: [1] -0.002 | [2] -0.039 | [3] -0.024 | [4] -0.045 | [5] 0.003 | [6] 0.087 | [7] -0.093 | [9] 0.009 | [10] 0.022 | [8] 0.004

CHEK1 (UniProt O14757)
UniProt O14757, sequence (O14757 whole entry, looked up): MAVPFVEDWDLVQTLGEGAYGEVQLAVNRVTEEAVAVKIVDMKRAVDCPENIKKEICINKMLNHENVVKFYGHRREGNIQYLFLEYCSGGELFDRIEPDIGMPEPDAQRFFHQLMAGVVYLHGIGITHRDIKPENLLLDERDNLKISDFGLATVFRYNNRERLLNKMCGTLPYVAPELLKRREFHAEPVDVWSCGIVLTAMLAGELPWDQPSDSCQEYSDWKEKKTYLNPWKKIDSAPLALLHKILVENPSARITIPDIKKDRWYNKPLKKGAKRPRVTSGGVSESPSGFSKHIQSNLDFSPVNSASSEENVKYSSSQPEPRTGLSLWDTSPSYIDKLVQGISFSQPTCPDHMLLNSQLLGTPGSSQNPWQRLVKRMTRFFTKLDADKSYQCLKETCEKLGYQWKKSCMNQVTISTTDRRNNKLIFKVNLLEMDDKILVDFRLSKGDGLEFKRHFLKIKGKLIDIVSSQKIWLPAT
inactive: [1] -0.048 | [2] -0.057 | [3] 0 | [5] 0.008 | [6] 0.023 | [7] 0.06 | [9] -0.108 | [10] 0.02 | [8] -0.011
active: [4] 0.27

DDX4 (UniProt Q9NQI0)
inactive: [1] -0.043 | [2] 0.165 | [3] -0.112 | [4] -0.028 | [5] -0.055 | [6] 0.114 | [7] -0.004 | [9] 0.002 | [10] 0.011 | [8] -0.109

COG2 (UniProt Q14746)
inactive: [1] 0.009 | [2] 0.036 | [3] -0.021 | [4] -0.022 | [5] -0.032 | [6] -0.017 | [7] -0.001 | [9] 0.011 | [10] 0.031 | [8] 0.03

DIAPH1 (UniProt H9KV28)
inactive: [1] -0.1 | [2] -0.013 | [3] -0.053 | [4] 0.005 | [5] -0.04 | [6] -0.164 | [7] -0.024 | [9] 0.031 | [10] -0.037 | [8] 0.034

CNNM2 (UniProt Q9H8M5)
inactive: [1] -0.109 | [2] -0.206 | [3] 0.038 | [4] 0.058 | [6] -0.106 | [7] -0.029 | [9] 0.045 | [10] 0.201 | [8] 0.098

CUL1 (UniProt Q13616)
inactive: [1] -0.011 | [2] 0.006 | [3] 0.026 | [4] 0.01 | [5] 0.009 | [6] -0.011 | [7] 0.017 | [9] 0 | [10] -0.006 | [8] -0.013

CKAP5 (UniProt Q14008)
inactive: [1] 0.018 | [2] 0.003 | [3] 0.005 | [4] -0.01 | [5] -0.009 | [6] 0.002 | [7] -0.055 | [9] -0.015 | [10] 0.004 | [8] 0.001

CMTM3 (UniProt Q96MX0)
UniProt Q96MX0, sequence (Q96MX0 whole entry, looked up): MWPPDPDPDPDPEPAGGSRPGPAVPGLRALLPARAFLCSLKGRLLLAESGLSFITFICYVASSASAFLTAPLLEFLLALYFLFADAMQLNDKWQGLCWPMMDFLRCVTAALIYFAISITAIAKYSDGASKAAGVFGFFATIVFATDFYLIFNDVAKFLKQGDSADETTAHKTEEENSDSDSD
inactive: [1] 0.002 | [2] -0.112 | [3] 0.053 | [4] -0.084 | [5] -0.009 | [6] -0.011 | [7] -0.019 | [9] -0.083 | [10] -0.089 | [8] -0.012

DDB2 (UniProt Q92466)
UniProt Q92466, sequence (Q92466 whole entry, looked up): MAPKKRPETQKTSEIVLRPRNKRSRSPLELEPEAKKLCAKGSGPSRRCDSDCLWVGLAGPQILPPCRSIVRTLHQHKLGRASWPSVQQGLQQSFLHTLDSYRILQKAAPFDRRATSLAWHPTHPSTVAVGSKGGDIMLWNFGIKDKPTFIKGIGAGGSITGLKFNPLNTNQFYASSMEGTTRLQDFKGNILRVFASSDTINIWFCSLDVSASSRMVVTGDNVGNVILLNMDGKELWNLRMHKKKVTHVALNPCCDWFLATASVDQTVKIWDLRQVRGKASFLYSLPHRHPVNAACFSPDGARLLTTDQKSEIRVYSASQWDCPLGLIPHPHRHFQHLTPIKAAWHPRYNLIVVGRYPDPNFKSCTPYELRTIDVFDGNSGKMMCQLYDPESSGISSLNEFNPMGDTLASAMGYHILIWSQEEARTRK
inactive: [1] -0.007 | [2] -0.028 | [3] 0.07 | [4] 0.052 | [5] 0.064 | [6] -0.024 | [7] 0 | [9] -0.075 | [10] -0.041 | [8] 0.026

CNOT2 (UniProt F8VRS8)
inactive: [1] 0.307 | [3] 0.101

CIC (UniProt I3L1Q4)
inactive: [5] -0.03

CRLS1 (UniProt Q9UJA2)
UniProt Q9UJA2, sequence (Q9UJA2 whole entry, looked up): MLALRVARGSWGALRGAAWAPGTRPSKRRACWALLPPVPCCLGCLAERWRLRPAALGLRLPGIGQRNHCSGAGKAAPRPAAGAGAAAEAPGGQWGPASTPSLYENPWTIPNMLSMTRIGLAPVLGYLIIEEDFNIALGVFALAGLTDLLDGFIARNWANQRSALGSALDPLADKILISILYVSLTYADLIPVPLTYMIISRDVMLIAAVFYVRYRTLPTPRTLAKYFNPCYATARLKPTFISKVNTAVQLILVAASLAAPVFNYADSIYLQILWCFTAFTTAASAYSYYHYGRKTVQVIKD
inactive: [1] 0.074 | [3] -0.085 | [5] 0.087 | [6] 0.056 | [8] -0.021

DHX32 (UniProt Q7L7V1)
inactive: [1] -0.083 | [2] -0.091 | [3] 0.098 | [4] -0.052 | [6] 0.013 | [7] 0.038 | [9] -0.145 | [10] 0.044 | [8] 0.036

DNAJC24 (UniProt Q6P3W2)
UniProt Q6P3W2, sequence (Q6P3W2 whole entry, looked up): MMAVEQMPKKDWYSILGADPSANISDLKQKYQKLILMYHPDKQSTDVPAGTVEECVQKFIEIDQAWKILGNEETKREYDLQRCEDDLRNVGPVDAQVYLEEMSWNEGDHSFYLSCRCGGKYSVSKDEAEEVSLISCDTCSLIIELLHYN
inactive: [1] 0.034 | [2] -0.069 | [3] 0.021 | [4] 0.011 | [6] 0.016 | [7] 0.081 | [9] 0.01 | [10] 0.01 | [8] -0.055

DCTN1 isoform 4 (UniProt Q14203)
inactive: [1] -0.021 | [2] -0.166 | [3] 0.065 | [4] -0.109 | [6] 0.098 | [7] 0.126 | [9] -0.141 | [10] 0 | [8] 0.02

CLASP2 (UniProt O75122)
UniProt O75122, sequence (O75122 whole entry, looked up): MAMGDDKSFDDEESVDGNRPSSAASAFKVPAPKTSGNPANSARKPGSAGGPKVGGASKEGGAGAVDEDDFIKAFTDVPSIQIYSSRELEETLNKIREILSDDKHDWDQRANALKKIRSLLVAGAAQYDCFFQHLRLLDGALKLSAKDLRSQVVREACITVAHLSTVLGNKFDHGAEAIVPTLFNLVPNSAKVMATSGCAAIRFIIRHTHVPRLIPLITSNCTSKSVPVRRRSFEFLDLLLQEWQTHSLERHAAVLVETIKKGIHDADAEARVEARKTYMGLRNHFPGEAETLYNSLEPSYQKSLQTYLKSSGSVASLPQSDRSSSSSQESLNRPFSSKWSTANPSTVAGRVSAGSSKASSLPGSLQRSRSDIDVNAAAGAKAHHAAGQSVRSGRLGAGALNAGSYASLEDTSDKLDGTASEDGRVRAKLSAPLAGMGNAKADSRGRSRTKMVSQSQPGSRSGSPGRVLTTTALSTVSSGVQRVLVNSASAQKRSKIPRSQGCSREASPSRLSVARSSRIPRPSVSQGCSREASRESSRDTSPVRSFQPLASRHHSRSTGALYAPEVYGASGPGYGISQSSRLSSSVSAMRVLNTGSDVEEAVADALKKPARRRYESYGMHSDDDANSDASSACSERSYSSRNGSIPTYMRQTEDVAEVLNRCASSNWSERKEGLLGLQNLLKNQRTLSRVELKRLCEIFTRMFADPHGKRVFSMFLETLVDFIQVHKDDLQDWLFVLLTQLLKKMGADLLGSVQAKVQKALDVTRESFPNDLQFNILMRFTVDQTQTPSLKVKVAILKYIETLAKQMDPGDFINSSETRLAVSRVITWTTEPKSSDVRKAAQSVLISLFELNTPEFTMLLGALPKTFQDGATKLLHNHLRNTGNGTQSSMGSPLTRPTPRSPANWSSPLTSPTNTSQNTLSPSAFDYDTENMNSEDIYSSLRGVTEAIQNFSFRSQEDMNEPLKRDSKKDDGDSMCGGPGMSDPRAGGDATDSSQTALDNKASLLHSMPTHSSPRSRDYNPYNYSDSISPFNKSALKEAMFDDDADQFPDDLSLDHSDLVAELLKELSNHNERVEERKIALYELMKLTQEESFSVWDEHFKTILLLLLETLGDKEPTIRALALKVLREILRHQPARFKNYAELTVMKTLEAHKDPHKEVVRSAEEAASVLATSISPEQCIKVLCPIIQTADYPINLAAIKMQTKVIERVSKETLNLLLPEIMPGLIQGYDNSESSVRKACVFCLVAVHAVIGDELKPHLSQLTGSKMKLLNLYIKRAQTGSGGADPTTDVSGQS
inactive: [2] -0.114 | [4] 0.12 | [5] -0.225 | [6] -0.044 | [7] -0.059 | [9] 0 | [10] 0.023 | [8] -0.017

CXCL14 (UniProt O95715)
inactive: [2] 0.119 | [4] -0.094 | [5] -0.09 | [7] -0.268 | [9] -0.444 | [10] 0.119

CYP2S1 isoform 2 (UniProt Q96SQ9)
inactive: [1] -0.026 | [2] -0.291 | [3] -0.018 | [4] -0.096 | [6] 0.07 | [7] -0.123 | [9] -0.198 | [10] 0.08 | [8] -0.044

CSRP2 (UniProt Q16527)
inactive: [5] -0.097 | [9] 0.043 | [10] -0.003

CINP isoform 3 (UniProt Q9BW66)
UniProt Q9BW66, sequence (Q9BW66 whole entry, looked up): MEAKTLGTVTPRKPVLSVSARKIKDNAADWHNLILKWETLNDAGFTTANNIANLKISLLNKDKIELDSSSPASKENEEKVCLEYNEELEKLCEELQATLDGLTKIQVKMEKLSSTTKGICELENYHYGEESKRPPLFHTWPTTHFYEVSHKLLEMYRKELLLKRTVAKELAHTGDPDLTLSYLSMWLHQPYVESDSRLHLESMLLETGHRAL
inactive: [2] 0.016 | [4] 0.015 | [5] -0.015 | [6] 0.081 | [7] -0.102 | [9] -0.015 | [10] -0.056 | [8] 0.074

CPLX1 (UniProt O14810)
inactive: [2] -0.059 | [4] 0.062 | [6] 0.012 | [7] 0.114 | [9] 0.012 | [10] -0.048 | [8] 0.027

CSNK1A1 isoform 3 (UniProt P48729)
inactive: [6] -0.006 | [8] 0.088

DHRS13 (UniProt Q6UX07)
UniProt Q6UX07, sequence (Q6UX07 whole entry, looked up): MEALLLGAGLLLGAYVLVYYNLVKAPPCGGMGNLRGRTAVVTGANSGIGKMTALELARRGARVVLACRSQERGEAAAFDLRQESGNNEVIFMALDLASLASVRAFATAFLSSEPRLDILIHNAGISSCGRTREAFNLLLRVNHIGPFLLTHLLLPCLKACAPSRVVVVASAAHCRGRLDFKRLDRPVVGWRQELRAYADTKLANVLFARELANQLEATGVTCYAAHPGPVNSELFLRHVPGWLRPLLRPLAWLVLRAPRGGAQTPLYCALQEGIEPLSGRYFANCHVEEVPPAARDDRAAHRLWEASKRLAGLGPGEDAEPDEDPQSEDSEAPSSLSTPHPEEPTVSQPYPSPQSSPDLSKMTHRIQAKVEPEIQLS
inactive: [1] 0.227 | [3] -0.074 | [5] -0.142 | [6] 0.133 | [8] -0.162

COPS9 (UniProt Q8WXC6)
inactive: [1] -0.01 | [3] -0.362 | [6] 0.081 | [8] -0.371

CHEK2 (UniProt O96017)
UniProt O96017, sequence (O96017 whole entry, looked up): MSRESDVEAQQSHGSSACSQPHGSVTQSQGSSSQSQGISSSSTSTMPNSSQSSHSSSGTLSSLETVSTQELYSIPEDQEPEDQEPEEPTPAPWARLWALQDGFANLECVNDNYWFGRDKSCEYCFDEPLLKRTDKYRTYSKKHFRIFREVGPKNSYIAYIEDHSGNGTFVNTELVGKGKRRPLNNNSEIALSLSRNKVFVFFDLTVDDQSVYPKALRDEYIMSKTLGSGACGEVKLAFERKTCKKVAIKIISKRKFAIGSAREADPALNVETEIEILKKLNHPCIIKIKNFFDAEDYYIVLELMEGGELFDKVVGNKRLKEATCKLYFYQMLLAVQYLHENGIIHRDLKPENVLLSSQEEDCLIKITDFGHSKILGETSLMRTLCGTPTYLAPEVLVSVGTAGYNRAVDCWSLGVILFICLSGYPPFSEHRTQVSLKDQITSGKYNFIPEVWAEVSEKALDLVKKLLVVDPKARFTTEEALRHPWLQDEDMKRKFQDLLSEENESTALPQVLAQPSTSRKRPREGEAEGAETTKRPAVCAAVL
inactive: [1] -0.042 | [2] -0.006 | [4] 0.05 | [5] 0.053 | [6] 0.018 | [7] 0.148 | [9] 0.11 | [10] -0.035 | [8] -0.031

DNM2 isoform 4 (UniProt P50570)
UniProt P50570, sequence (P50570 whole entry, looked up): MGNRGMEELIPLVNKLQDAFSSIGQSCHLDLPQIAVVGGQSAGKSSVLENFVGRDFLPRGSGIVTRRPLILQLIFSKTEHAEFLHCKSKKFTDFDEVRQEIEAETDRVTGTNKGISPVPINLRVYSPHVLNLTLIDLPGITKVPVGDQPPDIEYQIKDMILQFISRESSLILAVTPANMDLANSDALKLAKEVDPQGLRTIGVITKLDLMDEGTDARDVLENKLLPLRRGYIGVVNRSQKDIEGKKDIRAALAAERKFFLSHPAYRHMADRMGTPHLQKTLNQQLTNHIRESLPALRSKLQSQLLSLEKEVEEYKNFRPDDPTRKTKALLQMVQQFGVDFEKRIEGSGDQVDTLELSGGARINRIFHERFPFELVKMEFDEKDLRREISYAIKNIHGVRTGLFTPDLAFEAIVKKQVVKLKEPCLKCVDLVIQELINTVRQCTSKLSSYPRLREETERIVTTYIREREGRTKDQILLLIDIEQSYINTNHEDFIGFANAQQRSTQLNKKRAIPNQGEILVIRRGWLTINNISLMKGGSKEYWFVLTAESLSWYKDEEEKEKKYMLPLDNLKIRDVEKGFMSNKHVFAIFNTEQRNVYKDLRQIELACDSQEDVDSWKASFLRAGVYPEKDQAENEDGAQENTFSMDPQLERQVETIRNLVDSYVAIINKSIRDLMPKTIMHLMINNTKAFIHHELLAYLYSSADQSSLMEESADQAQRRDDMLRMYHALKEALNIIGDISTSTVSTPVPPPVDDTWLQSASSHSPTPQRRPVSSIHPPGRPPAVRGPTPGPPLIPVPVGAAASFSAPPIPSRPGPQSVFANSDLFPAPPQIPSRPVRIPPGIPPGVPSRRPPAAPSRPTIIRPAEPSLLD
inactive: [1] 0.099 | [3] 0.107 | [6] 0.072 | [9] -0.11 | [10] -0.011 | [8] 0.133

CLASP1 isoform 4 (UniProt Q7Z460)
inactive: [1] 0.199 | [2] -0.041 | [3] 0.04 | [4] -0.262 | [7] -0.029

Source: the supplement of paper PMC10849652
